In all, about 5,500 compounds went through this assay and about 2,000 (36%) were called active. About 18% were inconclusive and are not listed. No stated cut-off is given here; in the data, active means normalized growth mostly below about 0.91 (no sharp cut-off); inconclusive means no clear call, values can overlap the other calls; inactive means mostly above about 0.92. Some of the results follow.
Assay: chemical genetic growth profiling, strain panel (AID 1159580);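 further: tested at 20 µM; growth read once vehicle control cultures reached saturation at 30 °C; 1 = growth at the plate median or of vehicle wells; lower values mean less growth of the strain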
Conditions: S. cerevisiae deletion strains, growth OD

Measured: normalized growth

CCCCCCCCCCCCCC(=O)O[C@@H]1[C@@H](C)[C@@]2(O)[C@@H](C=C(CO)C[C@@]3(O)C(=O)C(C)=C[C@@H]23)C2C(C)(C)[C@@]21OC(C)=O (some centres undefined)
inactive: locus YAL040C, strain CLN3, hits give low values 0.977 | locus YCL061C, strain MRC1 (second series), hits give low values 0.992 | locus YDR150W, strain NUM1, hits give low values 0.999 | locus YDR363W, strain ESC2, hits give low values 0.999 | locus YER002W, strain NOP16, hits give low values 0.985 | locus YGR078C, strain PAC10, hits give low values 0.972 | locus YNL128W, strain TEP1, hits give low values 1.01 | locus YNL175C, strain NOP13, hits give low values 1.01 | locus YNL197C, strain WHI3, hits give low values 1.02 | locus YNL224C, strain SQS1, hits give low values 1.01 | locus YNL322C, strain KRE1, hits give low values 1 | locus YOR083W, strain WHI5 (second series), hits give low values 1.01 | locus YPL055C, strain LGE1, hits give low values 1.06 | locus YPL241C, strain CIN2, hits give low values 0.997

— PubChem BioAssay AID1159580 (chemical genetic matrix, 2015)
